# Results as given in paper PMC9911399, “Two distinct binding modes provide the RNA-binding protein RbFox with extraordinary sequence specificity”.
# Positions count from the first letter of the chain named. Over roughly 16,000 sequences, “ka relative to ugcaugu” has its median near 0.0091; the highest 2% begin near 0.032. The full list was thinned out, with the highest values kept by preference.
# T1: RBFOX1 RRM (Homo sapiens, UniProt Q9NWB1 109-208)
# T1 sequence: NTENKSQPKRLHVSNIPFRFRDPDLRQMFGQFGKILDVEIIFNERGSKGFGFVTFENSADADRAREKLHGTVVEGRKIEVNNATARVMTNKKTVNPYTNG
# B1: CGGGCAU (DNA:RNA)
# RNA: GGGAGACCGGAAUUCAGAUUGUCCCGGGCAUUUAAAUCCCGUCGUAGCCACCA
# DNA 1: CAATCTGAATTCCGGTCTCCC
# DNA 2: TGGTGGCTACGACGGGATT
# B2: GGGCAUU (DNA:RNA)
# RNA: B1 RNA with C25G, G28C, C29A, A30U
# DNA 1: CAATCTGAATTCCGGTCTCCC
# DNA 2: TGGTGGCTACGACGGGATT
# B3: GGGGCAU (DNA:RNA)
# RNA: B1 RNA with C25G
# DNA 1: CAATCTGAATTCCGGTCTCCC
# DNA 2: TGGTGGCTACGACGGGATT
# B4: GGGCAUC (DNA:RNA)
# RNA: B1 RNA with C25G, G28C, C29A, A30U, U31C
# DNA 1: CAATCTGAATTCCGGTCTCCC
# DNA 2: TGGTGGCTACGACGGGATT
# B5: GGGCAUG (DNA:RNA)
# RNA: B1 RNA with C25G, G28C, C29A, A30U, U31G
# DNA 1: CAATCTGAATTCCGGTCTCCC
# DNA 2: TGGTGGCTACGACGGGATT
# B6: GGGCAUA (DNA:RNA)
# RNA: B1 RNA with C25G, G28C, C29A, A30U, U31A
# DNA 1: CAATCTGAATTCCGGTCTCCC
# DNA 2: TGGTGGCTACGACGGGATT
# B7: CGCCCAU (DNA:RNA)
# RNA: B1 RNA with G27C, G28C
# DNA 1: CAATCTGAATTCCGGTCTCCC
# DNA 2: TGGTGGCTACGACGGGATT
# B8: AGCCGAC (DNA:RNA)
# RNA: B1 RNA with C25A, G27C, G28C, C29G, U31C
# DNA 1: CAATCTGAATTCCGGTCTCCC
# DNA 2: TGGTGGCTACGACGGGATT
# B9: UCGCCUU (DNA:RNA)
# RNA: B1 RNA with C25U, G26C, G28C, A30U
# DNA 1: CAATCTGAATTCCGGTCTCCC
# DNA 2: TGGTGGCTACGACGGGATT
# B10: GGAAGAA (DNA:RNA)
# RNA: B1 RNA with C25G, G27A, G28A, C29G, U31A
# DNA 1: CAATCTGAATTCCGGTCTCCC
# DNA 2: TGGTGGCTACGACGGGATT
# B11: CGGAAGA (DNA:RNA)
# RNA: B1 RNA with G28A, C29A, A30G, U31A
# DNA 1: CAATCTGAATTCCGGTCTCCC
# DNA 2: TGGTGGCTACGACGGGATT
# B12: GGGAGAA (DNA:RNA)
# RNA: B1 RNA with C25G, G28A, C29G, U31A
# DNA 1: CAATCTGAATTCCGGTCTCCC
# DNA 2: TGGTGGCTACGACGGGATT
# B13: GUCAGAA (DNA:RNA)
# RNA: B1 RNA with C25G, G26U, G27C, G28A, C29G, U31A
# DNA 1: CAATCTGAATTCCGGTCTCCC
# DNA 2: TGGTGGCTACGACGGGATT
# B14: GGAGAAA (DNA:RNA)
# RNA: B1 RNA with C25G, G27A, C29A, U31A
# DNA 1: CAATCTGAATTCCGGTCTCCC
# DNA 2: TGGTGGCTACGACGGGATT
# B15: GGGAAGA (DNA:RNA)
# RNA: B1 RNA with C25G, G28A, C29A, A30G, U31A
# DNA 1: CAATCTGAATTCCGGTCTCCC
# DNA 2: TGGTGGCTACGACGGGATT
# B16: ACUGGCG (DNA:RNA)
# RNA: B1 RNA with C25A, G26C, G27U, C29G, A30C, U31G
# DNA 1: CAATCTGAATTCCGGTCTCCC
# DNA 2: TGGTGGCTACGACGGGATT
# B17: CAGGCCG (DNA:RNA)
# RNA: B1 RNA with G26A, A30C, U31G
# DNA 1: CAATCTGAATTCCGGTCTCCC
# DNA 2: TGGTGGCTACGACGGGATT
# B18: CGCGCGC (DNA:RNA)
# RNA: B1 RNA with G27C, A30G, U31C
# DNA 1: CAATCTGAATTCCGGTCTCCC
# DNA 2: TGGTGGCTACGACGGGATT
# B19: GCUCGUC (DNA:RNA)
# RNA: GGGAGACCGGAAUUCAGAUUGUCCGCUCGUCUUAAAUCCCGUCGUAGCCACCA
# DNA 1: CAATCTGAATTCCGGTCTCCC
# DNA 2: TGGTGGCTACGACGGGATT
# B20: GCGCUUG (DNA:RNA)
# RNA: B19 RNA with U27G, G29U, C31G
# DNA 1: CAATCTGAATTCCGGTCTCCC
# DNA 2: TGGTGGCTACGACGGGATT
# B21: CCGCUGG (DNA:RNA)
# RNA: B1 RNA with G26C, G28C, C29U, A30G, U31G
# DNA 1: CAATCTGAATTCCGGTCTCCC
# DNA 2: TGGTGGCTACGACGGGATT
# B22: GCUUGAA (DNA:RNA)
# RNA: B19 RNA with C28U, U30A, C31A
# DNA 1: CAATCTGAATTCCGGTCTCCC
# DNA 2: TGGTGGCTACGACGGGATT
# B23: GCUGGUC (DNA:RNA)
# RNA: B19 RNA with C28G
# DNA 1: CAATCTGAATTCCGGTCTCCC
# DNA 2: TGGTGGCTACGACGGGATT
# B24: CGUUGAG (DNA:RNA)
# RNA: B1 RNA with G27U, G28U, C29G, U31G
# DNA 1: CAATCTGAATTCCGGTCTCCC
# DNA 2: TGGTGGCTACGACGGGATT
# B25: GCUUGAG (DNA:RNA)
# RNA: B19 RNA with C28U, U30A, C31G
# DNA 1: CAATCTGAATTCCGGTCTCCC
# DNA 2: TGGTGGCTACGACGGGATT
# B26: GCGCUGG (DNA:RNA)
# RNA: B19 RNA with U27G, G29U, U30G, C31G
# DNA 1: CAATCTGAATTCCGGTCTCCC
# DNA 2: TGGTGGCTACGACGGGATT
# B27: GCUUGUC (DNA:RNA)
# RNA: B19 RNA with C28U
# DNA 1: CAATCTGAATTCCGGTCTCCC
# DNA 2: TGGTGGCTACGACGGGATT
# B28: GCCGCGC (DNA:RNA)
# RNA: B19 RNA with U27C, C28G, G29C, U30G
# DNA 1: CAATCTGAATTCCGGTCTCCC
# DNA 2: TGGTGGCTACGACGGGATT
# B29: GCUCUUG (DNA:RNA)
# RNA: B19 RNA with G29U, C31G
# DNA 1: CAATCTGAATTCCGGTCTCCC
# DNA 2: TGGTGGCTACGACGGGATT
# B30: AGCCGGG (DNA:RNA)
# RNA: B19 RNA with G25A, C26G, U27C, U30G, C31G
# DNA 1: CAATCTGAATTCCGGTCTCCC
# DNA 2: TGGTGGCTACGACGGGATT
# B31: GUUCCGG (DNA:RNA)
# RNA: B19 RNA with C26U, G29C, U30G, C31G
# DNA 1: CAATCTGAATTCCGGTCTCCC
# DNA 2: TGGTGGCTACGACGGGATT
# Target: T1, RBFOX1 RRM
# Test: EMSA; HiTS-Eq, 1 nM pool, 10 min; buffer printed only for the single-RNA assays: 10 mM Tris pH 7.5, 150 mM NaCl, 3.4 mM EDTA, 0.001% NP-40, 30 C
# Details: tags: His6 N-terminal (pET28a); label: 5' 32P
# Procedure, shortened: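 Purified wild-type or mutant RbFox RRM at increasing concentrations was equilibrated with 1 nM of 5′-radiolabelled RNA carrying 7 randomized nucleotides for 10 min in 50 µL. Unbound RNA was separated by 8% native PAGE and sequenced. Relative association constants came from read-count changes of each RNA species compared with the control reaction, normalised to the cognate motif.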
row,Binder,binding signal
1,B1,0.0317 KA relative to UGCAUGU
2,B2,0.0157 KA relative to UGCAUGU
3,B3,0.0283 KA relative to UGCAUGU
4,B4,0.0179 KA relative to UGCAUGU
5,B5,0.519 KA relative to UGCAUGU
6,B6,0.0114 KA relative to UGCAUGU
7,B7,0.00281 KA relative to UGCAUGU
8,B8,0.00754 KA relative to UGCAUGU
9,B9,0.0126 KA relative to UGCAUGU
10,B10,0.0149 KA relative to UGCAUGU
11,B11,0.0191 KA relative to UGCAUGU
12,B12,0.0327 KA relative to UGCAUGU
13,B13,0.0136 KA relative to UGCAUGU
14,B14,0.0138 KA relative to UGCAUGU
15,B15,0.0349 KA relative to UGCAUGU
16,B16,0.0166 KA relative to UGCAUGU

row,Binder,binding signal
1,B17,0.00997 KA relative to UGCAUGU
2,B18,0.0126 KA relative to UGCAUGU
3,B19,0.0303 KA relative to UGCAUGU
4,B20,0.0323 KA relative to UGCAUGU
5,B21,0.0189 KA relative to UGCAUGU
6,B22,0.0288 KA relative to UGCAUGU
7,B23,0.0255 KA relative to UGCAUGU
8,B24,0.0235 KA relative to UGCAUGU
9,B25,0.0353 KA relative to UGCAUGU
10,B26,0.0322 KA relative to UGCAUGU
11,B27,0.0386 KA relative to UGCAUGU
12,B28,0.0197 KA relative to UGCAUGU
13,B29,0.014 KA relative to UGCAUGU
14,B30,0.0115 KA relative to UGCAUGU
15,B31,0.0142 KA relative to UGCAUGU
